Assay results published in PMC6451091, “NextPBM: a platform to study cell-specific transcription factor binding and cooperativity”.
Whole data set: some 3,700 sequences, median “z-score” near 4, cut for the highest 2% near 8.4. The entries come from a sample that favours the highest values as a whole.

What was measured:
[1] = target: PU.1 (IVT) (UniProt P17947 1-270); assay: protein-binding microarray (PBM); 20 mM HEPES pH 7.9, 100 mM NaCl, 1 mM DTT, 0.2 mg/mL BSA, 0.02% Triton X-100, 2% milk, 0.4 mg/mL salmon testes DNA; 1 h; temperature not stated; high values mean tight binding; conditions: dsDNA, one strand shown
Summary of the method: (§1)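 Full-length untagged PU.1 was made by coupled human in vitro transcription/translation. It was bound for 1 h to custom double-stranded DNA microarrays carrying 20-bp genomic sites and single-nucleotide variants, 10 probes per site (5 per orientation). The binding buffer was HEPES pH 7.9 with 100 mM NaCl, 2% milk and salmon testes DNA. Bound protein was detected with anti-PU.1 and then a fluorescent secondary antibody. Binding is a z-score from scanned fluorescence after linear-regression normalisation.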

[2] = target: PU.1 (IVT) (UniProt P17947 1-270); assay: as above; conditions: dsDNA, one strand shown; remark: listed apart in the source
Summary of the method: as §1

Sequence	binding signal [1] [z-score]	binding signal [2] [z-score]
GCCTAGCACTATTTGAGGAAGTGTGAGAAGTGCTAGGTCTTGATTCGCTTGACGCTGCTG	5.91	
GCCTAGCACTAAAGAGGGAAGTGGGAGCCGTGCTAGGTCTTGATTCGCTTGACGCTGCTG	3.74	
GCCTAGCACGGAAAGTGGAACTGAAACTTGTGCTAGGTCTTGATTCGCTTGACGCTGCTG		1.93
GCCTAGCACGAAAAGAGGATGTGGATCTGGTGCTAGGTCTTGATTCGCTTGACGCTGCTG		3.52
GCCTAGCACAAAAACAGGAACTGGCCAGGGTGCTAGGTCTTGATTCGCTTGACGCTGCTG		5.89
GCCTAGCACCGAATGAGGAACTGATGCGGGTGCTAGGTCTTGATTCGCTTGACGCTGCTG		5.03
GCCTAGCACGAAATGAGGAAGTCAAATTAGTGCTAGGTCTTGATTCGCTTGACGCTGCTG	7.71	
GCCTAGCACGAAAAGAGGAAGTCAAAATAGTGCTAGGTCTTGATTCGCTTGACGCTGCTG	8.29	
GCCTAGCACAAAAAGAGGAAGTCAAATTGGTGCTAGGTCTTGATTCGCTTGACGCTGCTG	8.3	
GCCTAGCACAAAAAGAGGAAGTCAAATAAGTGCTAGGTCTTGATTCGCTTGACGCTGCTG	8.51	
GCCTAGCACAAAAAAAGGAAGTGGAATTAGTGCTAGGTCTTGATTCGCTTGACGCTGCTG	6.73	
GCCTAGCACGAGAAGAGGAAGTCAAATAAGTGCTAGGTCTTGATTCGCTTGACGCTGCTG		5.64
GCCTAGCACGAAAAGAGGAAGTCACATTGGTGCTAGGTCTTGATTCGCTTGACGCTGCTG	8.32	
GCCTAGCACAATAAGAGGAAGTCAAAATAGTGCTAGGTCTTGATTCGCTTGACGCTGCTG		6.65
GCCTAGCACAAAAAGAGGAAGTCAAATTAGTGCTAGGTCTTGATTCGCTTGACGCTGCTG	8.57	
GCCTAGCACGAAAAGAGGAAGTCACATTAGTGCTAGGTCTTGATTCGCTTGACGCTGCTG	8.62	
GCCTAGCACGAAAAGAGGAAGTCAGATTAGTGCTAGGTCTTGATTCGCTTGACGCTGCTG	8.07	
GCCTAGCACGAAAAGAGGAAGTCAAATTAGTGCTAGGTCTTGATTCGCTTGACGCTGCTG	8.43	
GCCTAGCACGCTTTAGGGAACTACTGTGGGTGCTAGGTCTTGATTCGCTTGACGCTGCTG		3.58
GCCTAGCACCCTAAAGGGAAGTGTAAATAGTGCTAGGTCTTGATTCGCTTGACGCTGCTG		3.27
GCCTAGCACCAAATCAGGAACTGATGCGGGTGCTAGGTCTTGATTCGCTTGACGCTGCTG		3.39

Sequence	binding signal [1] [z-score]	binding signal [2] [z-score]
GCCTAGCACTTTTATCAGGAAATGACTGGGTGCTAGGTCTTGATTCGCTTGACGCTGCTG		0.896
GCCTAGCACTCAGGAGGGAAGTGAAGAAAGTGCTAGGTCTTGATTCGCTTGACGCTGCTG	2.65	
GCCTAGCACAGATTGTGGAAGTACTGTGAGTGCTAGGTCTTGATTCGCTTGACGCTGCTG	2.73	
GCCTAGCACAGAATAGGGAAGTGAGAAATGTGCTAGGTCTTGATTCGCTTGACGCTGCTG	6.39	
GCCTAGCACCAGAAAAGGAAGTGGGGGTGGTGCTAGGTCTTGATTCGCTTGACGCTGCTG		3.51
GCCTAGCACCTGGGAGGGAACTGAAACTCGTGCTAGGTCTTGATTCGCTTGACGCTGCTG		0.859
GCCTAGCACTGGAAGAGGAAGTGGCACTGGTGCTAGGTCTTGATTCGCTTGACGCTGCTG		5.78
GCCTAGCACCTTTTAAGGAAGTGCTCACTGTGCTAGGTCTTGATTCGCTTGACGCTGCTG		4.92
GCCTAGCACGAAAAGAGGAAGTGAGAAACGTGCTAGGTCTTGATTCGCTTGACGCTGCTG	8.29	
GCCTAGCACGAAAAGAGGAAGAGTCTTAGGTGCTAGGTCTTGATTCGCTTGACGCTGCTG		5
GCCTAGCACGAAAAGAGGAAGTTGGACATGTGCTAGGTCTTGATTCGCTTGACGCTGCTG	8.75	
GCCTAGCACGAAAAGAGGAAGCCCATGTGGTGCTAGGTCTTGATTCGCTTGACGCTGCTG	5.2	
GCCTAGCACGAAAAAAGGAAGTAGTATAAGTGCTAGGTCTTGATTCGCTTGACGCTGCTG	6.96	
GCCTAGCACGAAAAGAGGAAATGGGGAGTGTGCTAGGTCTTGATTCGCTTGACGCTGCTG		5.14
GCCTAGCACGAAAAGAGGAAGTAGGATAAGTGCTAGGTCTTGATTCGCTTGACGCTGCTG	8.46	
GCCTAGCACGAAAAGAGGAAGTTGCTTACGTGCTAGGTCTTGATTCGCTTGACGCTGCTG	9.03	
GCCTAGCACGAAAAGAGGAAGTTGGGGAAGTGCTAGGTCTTGATTCGCTTGACGCTGCTG	8.94	
GCCTAGCACGAAAAGGGGAAGTTGGGTTGGTGCTAGGTCTTGATTCGCTTGACGCTGCTG	8.21	
GCCTAGCACGAAGTAGGGAAGTGAAAGAGGTGCTAGGTCTTGATTCGCTTGACGCTGCTG		3.36
GCCTAGCACGAAAAGAGGAAGTCTTGCATGTGCTAGGTCTTGATTCGCTTGACGCTGCTG	8.22	
